In PubChem BioAssay AID463215 (Sanford-Burnham Center for Chemical Genomics, 2010):
Hit rate of the full screen: of about 4,600 compounds, about 2,900 (63%) were called active.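 How the source made its calls: active means inhibition of yeast growth at or above a set limit in either of two replicates at 10 µM; inactive means the rest.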 So high a share suggests a set chosen from earlier hits. Only a sample is shown.

Experiment: growth inhibitors of wild-type TIM10 yeast, confirmation, counter-screen for tim10-1 synthetic lethality project, single concentration, luminescence, S. cerevisiae (AID 463215);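 further: isogenic wild-type TIM10 control yeast grown in succinate dextrose medium; this counterscreen used the strain with wild-type TIM10; 0% = yeast with DMSO and 100% = medium wells lacking yeast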
Conditions: S. cerevisiae tim10 strain growth, BacTiter-Glo luminescence, 24 h; at 10 µM; stronger effect = higher value

Structure (SMILES) | inhibition
COc1cccc(OCc2cc(C(=O)N3CCN(C(=O)c4ccco4)CC3)no2)c1 | 8.3% (inactive)
Cc1ccc2nc(-c3ccc(Br)cc3)cn2c1 | 38.8% (active)
Cc1ccc(NC(=O)c2cccs2)cc1S(=O)(=O)N(C)C | -1.3% (inactive)
O=C(NCc1ccc2c(c1)OCO2)c1c(O)nc2sccn2c1=O | 27.8% (inactive)
O=c1oc2ccccc2cc1-c1csc(Nc2ccc(O)cc2)n1 | 39.9% (active)
Cc1ccc2nc(-c3ccc(SCC(=O)Nc4cc(C)on4)nc3)[nH]c2c1 | 2.7% (inactive)
O=C(Nc1ccc(Br)cn1)c1ccc([N+](=O)[O-])o1 | 46.5% (active)
CC(=NCc1ccc2c(c1)OCO2)C1=C(O)c2ccccc2C1=O | 66.2% (active)
O=S(=O)(ON(c1ccccc1)S(=O)(=O)c1ccccc1)c1ccccc1 | -4.35% (inactive)
O=C1Oc2ccccc2C(=O)/C1=C/c1ccccc1O | 57.5% (active)
Cc1ccc(C(=O)COc2cccc(NC(=O)c3ccco3)c2)cc1 | 53.1% (active)
COc1ccc(Cn2c(-c3ccc(Cl)cc3)c[n+]3ccccc23)cc1 | 34.7% (active)
CC(=NCc1ccco1)c1c(C(F)(F)F)[nH]n(-c2nc3ccccc3s2)c1=O | 57.4% (active)
Cc1ccccc1OCC(=O)Nc1ccc(N2CCN(C(=O)C(C)C)CC2)c(Cl)c1 | 62.8% (active)
Cc1cc(N)n2nc(-c3ccc(C(C)(C)C)cc3)cc2n1 | 9.25% (inactive)
Cn1c(-c2sccc2OCc2cccc(C(F)(F)F)c2)n[nH]c1=S | 34.8% (active)
O=C(NC(Nc1nc2ccc([N+](=O)[O-])cc2s1)(C(F)(F)F)C(F)(F)F)c1ccccc1 | 77.7% (active)
O=C(/C=C/c1ccc(Cl)c([N+](=O)[O-])c1)c1cccnc1 | 81.2% (active)
N#C/C(=C\c1ccccc1C(F)(F)F)C(=O)Nc1ccccc1F | 46.9% (active)
Cc1ccc(-c2ccnc3nc(Sc4ncc(C(F)(F)F)cc4Cl)nn23)cc1 | 29.6% (inactive)
Cc1ccc(-c2cn3cc(C)ccc3n2)cc1 | 67% (active)
CN(C)CCCN(C(=O)c1ccc(S(=O)(=O)N2CCCc3ccccc32)cc1)c1nc2ccc(F)cc2s1 | 41.4% (active)
C=C(C)COc1ccc(-c2n[nH]c(C)c2-c2ccccc2)c(O)c1 | 40.1% (active)
O=C(Oc1ccc([N+](=O)[O-])cc1)c1ccc2ccccc2n1 | 33.2% (active)
c1ccc(-c2nnc3n2NC(c2ccc4c(c2)OCO4)S3)cc1 (stereo not given) | 59.1% (active)

Structure (SMILES) | inhibition
COc1ccc(Nc2cc(C)nc(-n3nc(C)cc3C)n2)cc1 | 34.1% (active)
O=C(Nc1nnc(SCc2c(Cl)cccc2Cl)s1)C1CCCO1 (stereo not given) | 41% (active)
Cc1onc(NC(=O)c2ccc([N+](=O)[O-])o2)c1Br | 53.8% (active)
Nc1cc(OC(=O)c2ccccc2Br)nn1S(=O)(=O)c1ccccc1 | 48% (active)
O=C(Nc1ccc2c(c1)CCC2)c1ccc(Br)s1 | 44% (active)
COc1ccc(C(=O)Nc2ccccc2C(=O)N/N=C/c2ccccc2OC)cc1 | 43.1% (active)
CCCCC1(C(=O)OCC)NC(c2ccc(O)cc2)C2C(=O)N(c3ccccc3)C(=O)C21 (stereo not given) | 7% (inactive)
N/C(Cc1ccc([N+](=O)[O-])cc1)=N\OC(=O)C1CCCCC1 | 49.2% (active)
Cc1ccc(-c2ccc(/C=C(\C#N)C(N)=S)o2)c([N+](=O)[O-])c1 | 54.1% (active)
Cc1nc(-c2ccc(NC(=O)c3cccs3)cc2)cs1 | -32.7% (inactive)
CCN(CC)c1ccc(/C=N/NC(=O)c2cnccn2)c(O)c1 | 41.4% (active)
COc1ccc(C(=O)O/N=C(\N)Cc2ccc(Cl)cc2Cl)cc1OC | 86.7% (active)
O=C(ON=C1CCN(S(=O)(=O)c2ccccc2)CC1)c1ccc(Cl)cc1 | 62.2% (active)
Cc1csc(NC(=S)Nc2cccc(Cl)c2)n1 | 9.5% (inactive)
O=C(NCCN1C(=O)S/C(=C\c2cccnc2)C1=O)c1cccc(OC(F)F)c1 | -9.15% (inactive)
O=c1[nH]cnc2c1c(-c1ccccc1)cn2-c1ccc(F)cc1 | -25.6% (inactive)
Oc1ccccc1C1=NN(c2ccccc2)C(c2ccccc2)C1 (stereo not given) | 70.5% (active)
CC1CCC2CCCCC2N1C(=O)c1cc([N+](=O)[O-])cc([N+](=O)[O-])c1 (stereo not given) | 33% (active)
COc1ccc(CS(=O)/C(Cl)=C(/Cl)C(=O)Nc2ccc(OC)nc2)cc1 (stereo not given) | 78.3% (active)
CCc1sc(C(=O)N2CCN(CC(=O)Nc3cccc(F)c3)CC2)cc1C | 60.8% (active)
CCCc1nc2c(c(=O)c3ccccc3n2C)c(=O)n1C1CCCCCC1 | -18.1% (inactive)
Cc1cccc(NC(=S)NCc2ccc3[nH]c4c(c3c2)CCCC4)c1 | 34.5% (active)
CSC(=S)N/N=C/c1c[nH]c2ccccc12 | 20.1% (inactive)
Oc1c(Cl)cc(Cl)c(Cl)c1Cc1c(O)c(Cl)cc(Cl)c1Cl | 89.8% (active)
COc1nc(NC2CCCCC2)nc(N2CCCCCC2)n1 | -15.7% (inactive)

Structure (SMILES) | inhibition
CC(C)(C)C(=O)c1cnc(Nc2ccccc2)s1 | 21.1% (inactive)
Cc1nn(Cc2ccc(Cl)c(Cl)c2)c(C)c1NC(=O)c1cc(C2CC2)on1 | 33.2% (active)
O=Cc1c(N2CCN(c3cccc(Cl)c3)CC2)nc2ccccn2c1=O | 17.8% (inactive)
c1ccc(-c2nc(NCc3ccco3)c3ccccc3n2)cc1 | 34% (active)
O=c1oc(-c2ccccc2NS(=O)(=O)c2ccc(Cl)cc2)nc2ccccc12 | 41.5% (active)
COc1ccc(C(=O)Nc2ccc(-n3nncc3C(C)(C)C)cc2)cc1 | 21.1% (inactive)
Cc1nn2c(c1-c1ccccc1)N=C(c1ccco1)CC2c1ccccc1 (stereo not given) | -19.4% (inactive)
COc1ccc(C(=O)Nc2ccccc2C(=O)N/N=C/c2ccc(O)c(OC)c2)cc1 | 93.3% (active)
COc1ccc(/C=C(\C#N)C(=O)ONC2=NCCCCC2)cc1 | 59% (active)
Oc1ccc(/C=N/N(Cc2ccccc2)c2ccccc2)cc1 | 28.2% (inactive)
COc1ccc(Nc2nc(N)nc(CSC(=S)N3CCC(C)CC3)n2)cc1 | -1% (inactive)
Cc1cccc(NC(=O)c2ccc([N+](=O)[O-])o2)c1 | 81.6% (active)
COc1ccc(NC(=S)NCC2CCN(c3ccc(OC)cc3)C2)cc1 (stereo not given) | -5.6% (inactive)
Cc1ccc2nc(N(CCN(C)C)C(=O)C3=COCCO3)sc2c1 | 34.9% (active)
CC1CC(=S)Nc2ccccc2N1Cc1ccccc1 (stereo not given) | -14.8% (inactive)
CCn1c(/C=C/c2ccc([N+](=O)[O-])o2)nc2ccccc2c1=O | 80.8% (active)
O=c1nc2s/c(=C\c3ccco3)c(=O)n2nc1Cc1ccccc1 | 56.5% (active)
CN(C)CCN(C(=O)C1=COCCO1)c1nc2ccc(Cl)cc2s1 | 69.3% (active)
Fc1ccccc1/C=C1\CCCC2=C1Nc1ncnn1C2c1ccccc1F (stereo not given) | 26.4% (inactive)
O=C(COC(=O)c1ccc([N+](=O)[O-])o1)NC12CC3CC(CC(C3)C1)C2 | 44.8% (active)
c1ccc(-c2cn3c(n2)CCc2ccc4cccnc4c2-3)cc1 | 37% (active)
O=C1[C@@H](c2ccccc2)[C@@H](c2ccccc2)N1c1cccnc1 | 61.4% (active)
CC1=C/C(=N\OS(=O)(=O)c2ccccc2)C=CC1=O | -32.8% (inactive)
CCOC(=O)CNC(=O)CSc1ncccc1-c1nc2ccccc2[nH]1 | 1.05% (inactive)
O=C(CCN1CCc2ccccc2C(O)(c2ccccc2)C1)c1ccc2c(c1)OCCO2 (stereo not given) | 46.2% (active)

Structure (SMILES) | inhibition
CCc1cccc(CC)c1NC(=S)NCc1ccc2[nH]c(C)cc2c1 | 52.9% (active)
COC(=O)c1sccc1NS(=O)(=O)c1ccc(F)cc1F | 42.8% (active)
CCn1c(CSCc2c(Cl)cccc2Cl)n[nH]c1=S | 35.4% (active)
O=C1NC(Nc2nc3ccccc3s2)(C(F)(F)F)C(=O)N1C1CCCCC1 (stereo not given) | 52.6% (active)
COc1ccc(CN(C(=O)CSc2nnc(-c3ccc(OC)c(OC)c3)o2)c2ccc(F)cc2)cc1 | 19% (inactive)
c1ccc(-c2nccc(-c3ccc(-n4cnc5ccccc54)cc3)n2)nc1 | -3.75% (inactive)
O=C(Cc1ccccc1)NC(=S)Nc1ccc(N2CCCCC2)cc1 | 39.8% (active)
O=C(Nc1nc(-c2ccco2)c(-c2ccco2)s1)c1ccco1 | 39.9% (active)
Cc1nc(-c2ccc(Cl)cc2)sc1C(=O)CBr | 52.6% (active)
O=C1c2ccccc2C(=O)c2c1cccc2N1CCN(Cc2ccccc2)CC1 | 34.2% (active)
COc1ccc(S(=O)(=O)N2CCN(C(C)C(=O)Nc3ccc(C(C)C)cc3)CC2)cc1 (stereo not given) | 38.8% (active)
N/C(=N\OC(=O)CCc1ccccc1)c1ccc(Cl)cc1 | 57.2% (active)
Cc1ccc(N2C(=O)C3C4C=CC(CC4)C3C2=O)cc1Cl (stereo not given) | 0.2% (inactive)
OC(CNCC1CCCO1)Cn1c2ccc(Br)cc2c2cc(Br)ccc21 (stereo not given) | 51.4% (active)
CCOC(=O)C(=Cc1ccccc1OC)C(=O)OCC | 27.6% (inactive)
COc1ccccc1-c1n[nH]c2c1[C@H](C)CC[C@H]2C(C)C | 50.2% (active)
CCOC(=O)C1=C(C)N=c2s/c(=C\C(=O)OC)c(=O)n2C1c1ccc(OC)cc1 (stereo not given) | 53.6% (active)
CC(C)Oc1c(Br)cc(Br)cc1/C=N/NC(N)=S | 23.6% (inactive)
O=C(Nc1ccc(Cl)c(Cl)c1)N1CC=C(c2ccccc2)CC1 | 33.3% (active)
O=[N+]([O-])c1ccc2c(c1)Nc1nc3ccccc3nc1N2 | 83.8% (active)
COC(=O)c1c(NC(=O)COc2ccc(Cl)cc2Cl)sc2c1CC(C)(C)NC2(C)C | 45.8% (active)
N/C(=N\OC(=O)c1cc(-c2ccccc2)nc2ccccc12)c1ccncc1 | 64.8% (active)
Cc1ccc(/C=N/NC(=S)NC2CCCCC2)o1 | 11.8% (inactive)
CCOC(=O)c1ccc(N2C(=O)CC(N3CCC(C(=O)OCC)CC3)C2=O)cc1 (stereo not given) | 21.4% (inactive)
CCOc1ccccc1/C=c1\sc2nc(-c3ccco3)nn2c1=O | 48.9% (active)
